From PubChem BioAssay (EPA / NIEHS) come the findings set out here.

Calls of active or inactive are those of the source. The calls were made as follows: active = hit-call score of the fitted dose curve at least 0.9, where 1 is the maximum; inactive = score below 0.9.

Chain of Cellular tumor antigen p53 (Homo sapiens) (P04637 whole entry, looked up): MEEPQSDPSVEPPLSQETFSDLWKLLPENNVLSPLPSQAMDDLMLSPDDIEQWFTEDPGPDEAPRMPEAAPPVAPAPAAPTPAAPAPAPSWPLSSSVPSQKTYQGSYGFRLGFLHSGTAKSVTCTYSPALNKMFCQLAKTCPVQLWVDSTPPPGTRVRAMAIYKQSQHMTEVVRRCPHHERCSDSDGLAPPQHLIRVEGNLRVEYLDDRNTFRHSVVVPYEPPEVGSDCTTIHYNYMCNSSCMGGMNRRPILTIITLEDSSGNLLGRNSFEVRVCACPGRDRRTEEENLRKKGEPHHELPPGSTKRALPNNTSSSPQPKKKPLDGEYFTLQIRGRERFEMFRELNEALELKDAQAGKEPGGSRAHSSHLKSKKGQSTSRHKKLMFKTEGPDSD

The test has as its target Cellular tumor antigen p53 (Homo sapiens) (UniProt P04637). The experiment in a line: ATG_p53_CIS: Attagene CIS-FACTORIAL HepG2 Assay for human p53 Transcription Factor (AID 2282994). Particulars: HepG2 p53 cis-element reporter, Attagene mRNA; actives raise or lower the signal. How it is done:
ATG_CIS is a cell-based, multiplexed-readout assay that uses HepG2, a human liver cell line, with measurements taken at 24 hours after chemical dosing in a 24-well plate.ATG_p53_CIS is one of 52 assay component(s) measured or calculated from the ATG_CIS assay. It is designed to make measurements of mRNA induction, a form of inducible reporter, as detected with fluorescence intensity signals by Reverse transcription polymerase chain reaction (RT-PCR) and Capillary electrophoresis technology.Data from the assay component ATG_p53_CIS was analyzed into 1 assay endpoint. This assay endpoint, ATG_p53_CIS, was analyzed with bidirectional fitting relative to DMSO as the negative control and baseline of activity. Using a type of inducible reporter, measures of mRNA for gain or loss-of-signal activity can be used to understand the reporter gene at the transcription factor-level as they relate to the gene TP53. Furthermore, this assay endpoint can be referred to as a primary readout, because this assay has produced multiple assay endpoints where this one serves a reporter gene function. To generalize the intended target to other relatable targets, this assay endpoint is annotated to the dna binding intended target family, where the subfamily is tumor suppressor.
Human liver HepG2 cells are transiently transfected with multiple reporter transcription units (MRTUs) in 6-well plates using FuGene 6 reagent (Roche; 3 ml FuGene/1 mg DNA). The MRTU constructs are regulated by a cis-regulating element (promoter). […] A major difference between the CIS and TRANS system is that in CIS activities of endogenous TFs are measured, whereas the TRANS assay evaluates changes in activities of exogenous, chimeric NR-Gal4 proteins. […] At the end of 24 hour incubation, total RNA was isolated using TriZol reagent (Invitrogen). The isolated RNA is then reverse-transcribed using oligo(dT) primer and Mo-MLV reverse transcriptase (Invitrogen) with DNAse I (Ambion) treatment for 30 min. The one-tenth of the produced cDNA was amplified by PCR using Taq DNA polymerase (Invitrogen) and two reporter sequence-specific primers. The PCR products were fluorescently labeled by primer extension with 6-arboxyfluorescein (6-FAM) 5'-labeled reporter sequence-specific primer (2 min at 95 C, 20 s at 68 C and 10 min at 72 C) and these products were digested with 5U of HpaI (New England Biolabs) for 2h at 37 C. The fragments were purified using Qiaquick PCR columns (Qiagen), analyzed on an ABI 3130xL genetic analyzer (Applied Biosystems) with peak positions identified by using a set of X-rhodamine (ROX)-labeled MapMarker1000 molecular weight standards (BioVentures). The raw capillary electrophoresis data was processed using Attagraph software (Attagene).
On to `Cn1ccnc1`, for which the outcome was inactive. Same read-out and setting: to `NNS(=O)(=O)c1ccc(Oc2ccc(S(=O)(=O)NN)cc2)cc1` belongs “inactive”; to `CC1=CC(C)C(C=O)CC1` (stereo not given), “inactive”; to `O=C(Cl)c1c(Cl)c(Cl)c(C(=O)Cl)c(Cl)c1Cl`, “inactive”. Same read-out and setting: under `C=C(C)C(=O)OCCOC(=O)C(=C)C` stands “inactive”; under `CC(C)=CCl`, “inactive”; under `CCCCC1C(=O)N(c2ccccc2)N(c2ccccc2)C1=O`, “inactive”. On the same count and under the same terms, to `O=C1CCCCCCCCCCCN1` belongs “inactive”; to `CCOC(=O)/C=C\C(=O)OCC`, “inactive”; to `CC1=NN(c2ccc(S(=O)(=O)O)cc2)C(=O)C1N=Nc1ccccc1` (stereo not given), “inactive”. As to `CC1OC(=O)C(C)OC1=O` (stereo not given), the call was inactive. On to `CCOC(=O)C1=NN(c2ccc(Cl)cc2Cl)C(C)(C(=O)OCC)C1` (stereo not given), for which the call was inactive. Same read-out and setting: to `CCCCC(=O)O` belongs “inactive”; to `CCOC(=O)c1ccccc1C`, “inactive”. As for `O=C1CCCCCCCCCCC1`, the call was inactive. Still for that read-out and setting: under `Cc1cc(C)n(CO)n1` stands “inactive”; under `CCCCCOC(=O)CCCCC`, “inactive”; under `CCCCCCCCCC(C)=O`, “inactive”. Same read-out and setting: under `Oc1c(Cl)cc(Cl)c(Cl)c1Cl` stands “inactive”. The same measure, in the same setting: to `CCCCCCCCCCCCCc1ccccc1` belongs “inactive”; to `Cc1c(C(=O)c2c[nH]n(C)c2=O)ccc(S(C)(=O)=O)c1C1=NOCC1`, “inactive”. For `CC(C)(C)NC(=O)[C@H]1CC[C@H]2[C@@H]3CC[C@H]4NC(=O)C=C[C@]4(C)[C@H]3CC[C@]12C`, the AC50 was 38.7 µM (active).

For `CC/C=C\CCOC(=O)c1ccccc1O`, the AC50 was 138 µM (active). On to `CC(C)CCCCCOC(=O)CS`, for which the result was inactive.

With `CCCCCCCOC(=O)c1ccc(O)cc1`, the molecule was classed as inactive. In the case of `CC(=O)OC1CCCCC1`, the result was inactive. Same read-out and setting: under `CC(C)(C)C1CCC(=O)CC1` stands “inactive”. Still for that read-out and setting: under `Cc1cc(=O)[nH]c(=O)[nH]1` stands “inactive”. Still for that read-out and setting: under `C=C1C[C@H]2[C@@H]3C=C(C)C4=CC(=O)CC[C@]4(C)[C@H]3CC[C@]2(C)[C@@]1(OC(C)=O)C(C)=O` stands “inactive”. As to `O=C(O)C1CCC(C(=O)O)CC1` (stereo not given), the call was inactive.

As for `CCc1cccc(C)c1N`, the result was inactive. As for `COc1ccc(-c2coc3cc(O)cc(O)c3c2=O)cc1`, the AC50 is 159 µM (active). As to `C[N+](C)(C)CCCNS(=O)(=O)C(F)(F)C(F)(F)C(F)(F)C(F)(F)C(F)(F)C(F)(F)C(F)(F)C(F)(F)F`, the result was inactive. With `Clc1cccnc1`, the molecule was called inactive. On to `C=C(C)C1CC=C(C)CC1` (stereo not given), for which the call was inactive. Still for that read-out and setting: under `NC(=O)Nc1ccccc1` stands “inactive”; under `COc1nccnc1CC(C)C`, “inactive”; under `CCCCCCC=O`, “inactive”.

Consider `CCCCC/C=C\C/C=C\CCCCCCCC(=O)O`, for which the molecule was called inactive. The same measure, in the same setting: to `Nc1ccnc(=O)[nH]1` belongs “inactive”.
